A-T KAP1 phos – potential ataxia-telangiectasia treatment. F2112 A-T fibroblasts, KAP-1 phosphorylation AlphaLISA; neocarzinostatin DNA damage 30 min before lysis. Potency, µM (doses to about 57.5 µM), inactives show at the highest dose activation, usual class: activators. 320,000 tested, 0.19% active; note: potency is the fitted concentration of half-maximal effect; % of control where 0% means no effect; nearly all actives have a fitted effect of over 45% in size
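hTERT-immortalized A-T patient fibroblasts (F2112), 500 cells/well in OPTI-MEM, 1% FBS, got compounds for 60 min, then NCS for 30 min at 37C. Lysates were then assayed for phospho-KAP-1 by AlphaLISA (anti-pKAP1 donor, anti-KAP1 acceptor beads), 6 hr at 25C.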
PKM2 activator – PKM2 (human) enzyme activation; P14618; purified PKM2, Kinase-Glo ATP luminescence, activation; response scale: 0% is enzyme alone, no compound; Potency, µM (highest dose often 57.5 µM), without a hit: at the highest dose activation, usual class: activators; 260,000 tested, 0.34% active; note: potency is the fitted concentration of half-maximal effect; % is set by controls: 0 for no effect and ±100 for the full control effect; nearly all actives have a fitted effect of over 55% in size
Target sequence (P14618 whole entry, looked up): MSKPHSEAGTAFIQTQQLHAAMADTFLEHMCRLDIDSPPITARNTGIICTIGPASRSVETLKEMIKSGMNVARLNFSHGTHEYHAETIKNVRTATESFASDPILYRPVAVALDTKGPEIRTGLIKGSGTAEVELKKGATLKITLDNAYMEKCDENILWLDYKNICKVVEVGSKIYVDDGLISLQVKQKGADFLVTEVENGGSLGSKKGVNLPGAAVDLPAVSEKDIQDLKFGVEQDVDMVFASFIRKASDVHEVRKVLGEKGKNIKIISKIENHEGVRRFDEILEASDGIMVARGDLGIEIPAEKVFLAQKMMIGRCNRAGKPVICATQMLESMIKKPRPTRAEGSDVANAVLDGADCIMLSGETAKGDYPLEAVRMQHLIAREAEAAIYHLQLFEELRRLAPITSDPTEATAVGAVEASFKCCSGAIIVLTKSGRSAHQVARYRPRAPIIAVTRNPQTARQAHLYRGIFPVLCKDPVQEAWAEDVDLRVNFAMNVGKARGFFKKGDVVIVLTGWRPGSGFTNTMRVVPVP
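Kinase-Glo luminescence reports ATP generated from ADP (0.1 mM) and PEP (0.5 mM) by purified hPK-M2 after 1 h at room temperature, pH 7.2 imidazole buffer; intermediate enzyme activity allows detecting inhibitors and activators.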
TCR act – activators of T cell receptors | primary human leukocytes, anti-CD3, IL-2 HTRF, 48 h | Potency, µM (titrated, usually from 9.22 µM), for inactives: at the top dose activation of IL-2 secretion, actives largely listed as activators | 330,000 tested, under 10 active | AID 504894; note: % of control where 0% means no effect
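IL-2 produced over 48 hr by a-CD3 bead-stimulated primary human leukocytes exposed to compounds was detected with a homogeneous time-resolved FRET immunoassay, 665nm acceptor signal after 320nm excitation.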
Tb PFK inh-1 – inhibitors of T. brucei phosphofructokinase; T. brucei PFK, ADP-Glo luminescence; Potency, µM (series often up to 57.5 µM), for inactives: at the top dose activity, negative = inhibition, most hits filed as inhibitors; 330,000 tested, 0.17% active;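 note: potency is the fitted concentration of half-maximal effect; 0% = uninhibited 1x PFK enzyme wells and -100% = no-enzyme wells; nearly all actives have a fitted effect of over 60% in size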
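PFK 1.25 nM, F6P 0.5 mM, ATP 0.1 mM, 0.1 M TEA pH 8.0, 5 mM MgCl2, 0.01% Tween20, 0.1% BSA; 45 min RT. ADP-Glo readout. qHTS titration up to 57 uM; curves fitted, compounds curve-classed.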
IL-2 act – activators of IL-2; IL-2 activation reporter assay, cell-based qHTS; stimulated with anti-CD3/CD4/CD28 beads; in transgenic mouse T cells; activation, % (series mostly up to about 46 µM); 360,000 tested, 0.065% active; AID 652025; in the data active = activation above about 50%; inconclusive = mostly about 30% to 49%; note: 0% is about no effect
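Using fluorescent plate cytometry, EGFP and DsRed are detected in transgenic mouse T cells stimulated 18 h at 37 degrees C with antibody-coated beads after 60 min compound pretreatment.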
Integrin act MD – activators of alpha7 integrin expression for muscular dystrophy; 350,000 tested, 0.064% active; alpha7betagal myoblasts, beta-gal FDG fluorescence, 48 h; Potency, µM (doses to about 38.3 µM), inactives show at the top dose activation, hits mostly activators;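 note: potency is the fitted concentration of half-maximal effect; 100% = response of the positive control SU9516; nearly all actives have a fitted effect of over 60% in size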
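alpha7betagal+/- myoblasts (passage 13, 250/well) treated 48 h at 37C with compounds at 1:260 dilution of DMSO stock. Lysed, then beta-galactosidase activity read as FDG fluorescence (ex 480/em 540) after 30 min, with pre-read for autofluorescence.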
TbPFK ATP – orthogonal confirmation of T. brucei phosphofructokinase inhibitors; shares compounds with Tb PFK inh-1; Tb PFK enzyme, ATP depletion, Kinase-Glo Plus luminescence; Potency, µM (titrated, usually from 57.5 µM), without a hit: top-dose inhibition; 1,100 tested, 47% active; AID 504636; calls by dose curve; note: potency is the fitted concentration of half-maximal effect; nearly all actives have a fitted effect of over 60% in size
Tb PFK inh-2 – T. brucei PFK enzyme inhibition, hit validation | shares compounds with Tb PFK inh-1 | purified T. brucei PFK, ADP-Glo luminescence, 45 min | Potency, µM (highest dose often 57.5 µM), without a hit: top-dose activity change, negative = inhibition, usual class: inhibitors | 1,100 tested, 41% active | AID 504637;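 note: potency is the fitted concentration of half-maximal effect; plate controls were full PFK enzyme control for no effect and no enzyme control for full effect; nearly all actives have a fitted effect of over 60% in size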
Starred values were filed as active, the others as inactive; u = inconclusive; x = no result shown; [ ] = remark or other dose. Only some compounds are listed: those with a hit (about 0.69% of all), similar ones and a draw of the others. Unless noted, calls come from the whole dose curve; as a rule, active = well fitted curve in the direction sought with a large enough effect; inconclusive = small, poorly fitted or top-dose-only effect, or another doubt; inactive = no such curve, though single readings can be large; an effect the other way counts as inactive or inconclusive.

SMILES | A-T KAP1 phos | PKM2 activator | TCR act | Tb PFK inh-1 | IL-2 act | Integrin act MD | TbPFK ATP | Tb PFK inh-2
C[C@]12CC[C@@H](O)CC1=CCC1C2CC[C@@]2(C)C1CC[C@@H]2O (stereo partly specified) | x | x | x | x | -1 | 8% | x | x
O=C(C[n+]1ccn(CCCNP2(=O)C=C(c3ccccc3)OC(c3ccccc3)=C2)c1)c1ccccc1 | 2% | 5% | 2% | 12% | -1 | -9% | x | x
Clc1ccc(C[n+]2cc(-c3ccccc3)n3c2CCC3)cc1Cl | -1% | 0% | 2%[46.1 µM] | u | -1 | -13% | 6.7µM* | 11µM*
S=C(c1ccc(Br)cc1)N1CCN(Cc2ccccc2)CC1 | 10% | -4% | 2% | u | -2 | -9% | 8.5µM* | 27µM*
COC(=O)C1=C(c2ccc(OCc3ccccc3)cc2)C[C@@H]2CC[C@H]1N2C | x | x | x | x | -3 | -33% | x | x
COc1cccc(CC(=O)Nc2ccc(S(=O)(=O)Nc3nccs3)cc2)c1 | 5% | x | -3%[46.1 µM] | 19µM* | 0 | 0% | 19µM* | u
CCOc1ccc2c(c1)c(C(C)=O)c(C)n2Cc1ccco1 | 6% | -3% | -1% | -1% | -1 | -10% | x | x
COc1ccc(N2C(=O)CS(=O)C(c3ccccc3)C2=O)cc1 (stereo unspecified) | 16% | 11% | -2% | u | 3 | -34% | u | -19%
COc1ccc(-c2ccc3c(c2)CNCc2cnnn2-3)cc1 | x | x | x | x | 0 | x | x | x
COC(=O)C1=C(c2ccc(Cl)c(C(F)(F)F)c2)C[C@@H]2CC[C@H]1N2C(=O)NCCOc1ccccc1Cl | -4% | x | -16% | 7% | -1 | -42% | x | x
C=CCn1c(SCC(=O)N2CCOCC2)nc2scc(-c3ccco3)c2c1=O | 12% | 14µM* | 2% | u | 1 | -5% | u | -25%
Cc1cc(NS(=O)(=O)c2ccc(NC(=O)/C=C/c3ccc(C)o3)cc2)nc(C)n1 | -3% | u | -10% | u | -1 | u | -12% | u
O=c1[nH]c2ccccc2n1C1CCN(C(CCc2ccccc2)c2nnnn2-c2ccc3c(c2)OCCO3)CC1 (stereo unspecified) | x | x | x | x | -1 | x | x | x
O=c1ccc2c(-c3ccccc3)c3ccc(O)cc3oc-2c1 | u | x | -2% | 12µM* | -1 | -277% | 13% | -10%
c1ccc(-c2csc(-n3cnnn3)n2)cc1 | 0% | -3% | 2% | u | -3 | -4% | u | -24%
CCOC(=O)c1cccc(C2=C(CNC(=O)c3ccc([N+](=O)[O-])cc3)[C@H]3CC[C@@H](C2)N3Cc2ccccc2)c1 | x | x | x | x | -4 | -61% | x | x
Cc1ccc(C(=O)NC(=S)Nc2ccc(-c3ccc(CO)o3)cc2)cc1 | 3% | u | -4% | u | -1 | 0% | 5% | 0%
O=C(C1CCN(S(=O)(=O)c2cccnc2)CC1)N1CCN(c2cccc(Cl)c2)CC1 | 17% | -21% | 4% | 21µM* | -2 | -20% | u | -28%
CCC1=Nc2cc(C(=O)N3CCC4(CC3)OCCO4)ccc2Sc2ccc(Br)cc21 | -2% | 2% | 1% | -2% | -4 | -9% | x | x
COc1ccc(NCc2ccc([N+](=O)[O-])s2)cc1 | -11% | -2% | 0%[46.1 µM] | u | -1 | -36% | 13µM* | 27µM*
CC12CCC(=O)C=C1CC(N1CC1)C1C2CCC2(C)C(O)CCC12 (stereo unspecified) | x | x | 4% | x | -3 | -13% | x | x
C[C@@H]1COc2cccc(N3CCN(C)CC3)c2S(=O)(=O)N1 | x | x | x | x | 0 | x | x | x
COC(=O)C1=C(c2ccc(OC)c(OC)c2)C[C@@H]2CC[C@H]1N2C(=O)NCc1ccco1 | -3% | x | 8% | -2% | 0 | -13% | x | x
O=c1[nH]c(=O)n(Cc2ccccc2Cl)c(O)c1/C=C1/C=CC=N1 | -1% | -2% | 2% | 8% | -3 | 11% | x | x
O=C(COC(=O)c1cccc(S(=O)(=O)N2CCc3ccccc3C2)c1)NCc1ccco1 | 1% | 26% | -3% | 11µM* | 0 | 23% | 11% | u
SMILES | A-T KAP1 phos | PKM2 activator | TCR act | Tb PFK inh-1 | IL-2 act | Integrin act MD | TbPFK ATP | Tb PFK inh-2
CCOC(=O)C1=C(C)c2ccccc2N(C(=O)OC)C1(C)C(=O)OCC (stereo unspecified) | 35% | x | -1%[46.1 µM] | u | 0 | -30% | 21µM* | u
COc1ccc(C(=O)OCC2CN2c2cccc([N+](=O)[O-])c2)cc1 (stereo unspecified) | x | x | x | x | -1 | x | x | x
O=S(=O)(c1ccc2nc(COc3ccc(Cl)cc3Cl)[nH]c2c1)N1CCOCC1 | -4% | 2% | x | u | -1 | 16% | u | u
Cc1ccc(S(=O)(=O)CNC(=S)c2ccc3ccccc3c2)cc1 | 0% | 19% | 10% | u | 0 | 13% | -17% | 30µM*
CCC(C)C1NC(=O)C(NC(=O)C(CC(C)C)N(C)C(=O)C2CCCN2C(=O)C(C)O)C(C)OC(=O)C(Cc2ccc(OC)cc2)N(C)C(=O)C2CCCN2C(=O)C(CC(C)C)NC(=O)[C@H](C)C(=O)[C@H](C(C)C)OC(=O)CC1O (stereo partly specified) | x | x | -1% | x | -6 | u | x | x
CC12CCC3c4ccc(OC(=O)N(CCCl)CCCl)cc4CCC3C1CCC2O (stereo unspecified) | x | x | 1% | x | -6 | -16% | x | x
CSC(=NC#N)N1CCN(c2cccc(Cl)c2)CC1 | 27% | -11% | 1% | 17µM* | 0 | 0% | 21µM* | 11µM*
C#CC(CC)(CC)NC(=O)Nc1ccc(OCC)cc1 | -1% | 1% | -9% | -1% | 0 | 5% | x | x
CCOC(=O)[C@]12Cc3cc(C)ccc3[C@H]1N(C(C)C)C(=O)c1ccccc12 | x | x | x | x | -1 | x | x | x
COC(=O)C1=C(c2ccc(-c3ccccc3)c(F)c2)C[C@@H]2CC[C@H]1N2C(=O)NCCc1ccccc1 | -20% | x | -3% | 3% | 0 | -24% | x | x
O=C(C1CCN(c2ncnc3c2nc2n3CCCCC2)CC1)N1CCN(c2cccc(Cl)c2)CC1 | -1% | 3%[0.46 µM] | -2% | 9.5µM* | -1 | -50% | 24µM* | u
O=C(/C=C/c1ccc2c(c1)OCO2)c1c(O)n(CCc2ccccc2)c(=O)[nH]c1=O | 8% | 0% | -6% | 1% | 1 | -27% | x | x
C[C@@H]1CCC2[C@@H](C)C(=O)O[C@@H]3OC4(C)CCC1[C@@]23OO4 (stereo partly specified) | -9% | x | 1% | -2% | 0 | 8% | x | x
Cc1[nH]c2ccccc2c1CN1CCCCC1 | x | x | 2% | x | -1 | -54% | x | x
Nc1n[nH]c(=S)n1/N=C1/C(=O)Nc2ccccc21 | 0% | -4% | -6% | u | -2 | 7% | 3µM* | 9.5µM*
COc1cc(/C=C/c2ccc3c([N+](=O)[O-])cccc3n2)ccc1OCC(=O)O | -8% | -1% | -4% | u | 0 | 20% | -25% | u
O=C(Cc1ccc([N+](=O)[O-])cc1)N1CCN(Cc2ccc3c(c2)OCO3)CC1 | -4% | 5% | -27% | 0% | 0 | -6% | x | x

Compound activity: PubChem BioAssay, National Center for Advancing Translational Sciences (NCATS)
